Myeloid diff 2: promotes myeloid progenitor differentiation; ER-HoxA9 myeloid progenitors, lysozyme-GFP differentiation, flow cytometry; hit rate 1% among 360,000; calls only at 10 µM;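 active = normalized GFP-positive differentiation at or above the plate's own cutoff, the solvent-only control mean plus 3 SD; inconclusive = no clear call, values can overlap the other calls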;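 note: cells exposed to compound for four days before flow analysis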
M1 ag: activates human CHRM1 receptor | P11229 | CHO-K1 hM1, Fluo-8 calcium fluorescence, agonist mode; 0% DMSO, 100% acetylcholine EC100 | activation, % at 3 µM | hit rate 0.33% among 360,000;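 active = activation above the run's mean compound activation plus 3 SD, cut at about 16% in these data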;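 note: peak over basal fluorescence ratio within a 140 s kinetic read after compound addition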
M1 PAM: potentiates human M1 receptor response to acetylcholine; CHO-K1 hM1, Fluo-8 calcium fluorescence, ACh EC20; 0% = ACh EC20, 100% = maximal ACh; activation, % at 3 µM; hit rate 0.088% among 360,000; P11229; in the data active = activation above about 19%, passing the limit was not always enough
SKN-1 inh: C. elegans SKN-1 inhibition | AID 624304 | hit rate 0.49% among 360,000 | inhibition, % at 21.8 µM | C. elegans VP596 Pgst-4::GFP/RFP ratio, acrylamide-induced, 24 h;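 active = interference check ratio from 0.5 to 1.5 plus GFP to RFP signal ratio inhibition reaching or exceeding a fixed threshold, cut at about 30% in these data, passing the limit was not always enough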
M1 antag: blocks human M1 muscarinic receptor. CHO-K1 hM1, Fluo-8 calcium fluorescence, ACh EC80 antagonist. AID 588852. inhibition, % at 3 µM. hit rate 1.3% among 360,000. P11229;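 active = percent inhibition above its own plate's cutoff, namely the mean of that plate's compound wells plus 3 SD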;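 note: peak over basal fluorescence ratio during 140 s after agonist addition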
ATG4B inh: inhibitors of human ATG4B cysteine protease. hit rate 0.51% among 340,000. ATG4B cleavage of LC3-PLA2, NBD-HPC fluorescence, 1 h. inhibition, % at 8.33 µM. Q9Y4P1. AID 504462; in the data active = inhibition above about 40%
Target sequence (Q9Y4P1 whole entry, looked up): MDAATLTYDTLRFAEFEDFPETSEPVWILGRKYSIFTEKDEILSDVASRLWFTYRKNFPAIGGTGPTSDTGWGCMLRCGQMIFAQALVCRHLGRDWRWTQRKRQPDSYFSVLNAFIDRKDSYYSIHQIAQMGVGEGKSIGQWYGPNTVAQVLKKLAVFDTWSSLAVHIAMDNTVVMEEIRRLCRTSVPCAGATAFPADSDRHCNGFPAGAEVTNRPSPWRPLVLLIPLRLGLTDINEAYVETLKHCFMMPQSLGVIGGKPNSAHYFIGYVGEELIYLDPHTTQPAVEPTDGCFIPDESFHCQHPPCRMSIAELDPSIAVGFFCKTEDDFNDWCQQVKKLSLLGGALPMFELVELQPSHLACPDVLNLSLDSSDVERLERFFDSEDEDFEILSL
Myeloid diff: myeloid differentiation induction; shares compounds with Myeloid diff 2; ER-HoxA9 myeloid progenitors, GFP/Mac1 double-positive flow; calls only; hit rate 2% among 2,300; AID 651706;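 active = share of green or green-and-red cells above 9 and 9% in run 1 or 4 and 3% in run 2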
GFP autofluor: flagged as fluorescent in myeloid differentiation counter-screen | hit rate 7.4% among 2,300 | shares compounds with Myeloid diff 2 | ER-HoxA9 myeloid progenitors, no estrogen, GFP autofluorescence flow cytometry; vehicle wells 0%, positive control 100% | fluorescence response, % (test concentration not listed) | AID 651707;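 active = over 5% cells positive for green fluorescent reporter, or over 2% positive for both it and APC stain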
Each line names hits and unclear results; the compound was inactive in the other large screens (follow-up assays come after a bar, where shown). A selection: hits, their analogues and other compounds. The true share with any hit is near 3.5%.

NC(=O)c1ccsc1NC(=O)CCS(=O)(=O)c1ccc(F)cc1	Myeloid diff 2 active | Myeloid diff inactive | GFP autofluor inactive
CCOc1ccc(/C(O)=C2/C(=O)C(=O)N(c3cc(C)on3)C2c2ccc(C(=O)OC)cc2)cc1 (centres undefined)	none
O=C(NCc1ccccc1Cl)c1ccccc1CCc1ccccc1	none
Fc1ccc(-c2cc3nc(-c4ccccc4)cc(N4CCOCC4)n3n2)cc1	none | Myeloid diff inactive | GFP autofluor inactive
COC(=O)C[C@H]1CC[C@H](NC(=O)Nc2ccccc2F)[C@@H](CO)O1	none (no result: M1 ag, M1 PAM, M1 antag, ATG4B inh)
COC(=O)c1c(NC(=O)C2=COCCO2)sc(C)c1C	none
CC(=O)Nc1ccc(NC(=O)C(C)Sc2nnc(C3CC3)n2-c2ccccc2)cc1 (centres undefined)	none
O=C(N/N=C/c1ccc([N+](=O)[O-])o1)c1cc2c(ccc3ccccc32)o1	Myeloid diff 2 inconclusive
O=c1oc(-c2cccs2)nc2c1cnn2-c1ccccc1	none | Myeloid diff inactive | GFP autofluor inactive
CCN(CC(=O)NCc1ccc(Cl)cc1)C(=O)CCC(=O)c1ccc(F)cc1	Myeloid diff 2 active | Myeloid diff inactive | GFP autofluor inactive
CCNC(=S)N/N=C/c1sc(N2CCCCC2)nc1-c1cccs1	none | Myeloid diff inactive | GFP autofluor inactive
Cc1cc(C)c(OCC(=O)NCC2COc3ccccc3O2)c(C)c1 (centres undefined)	none
Cc1ccc(S(=O)(=O)N(CC(=O)NC2CC3CCC2C3)c2ccccc2)cc1 (centres undefined)	none (no result: ATG4B inh)
Cc1ccc(-c2nnc(Cc3ccc([N+](=O)[O-])cc3)o2)cc1	none
O=C(CC1c2cc(F)ccc2C=C(c2ccsc2)N1c1ccc(C#CCCO)cc1)c1ccco1 (centres undefined)	none (no result: M1 ag, M1 PAM, M1 antag, ATG4B inh) | Myeloid diff inactive | GFP autofluor inactive
NNC(=O)c1ccc(CSc2nc3ccccc3[nH]2)cc1	none | Myeloid diff inactive | GFP autofluor inactive
COc1ccc(CCNC(=O)c2ccn[nH]2)cc1OC	Myeloid diff 2 active | Myeloid diff inactive | GFP autofluor inactive
COc1ccc([C@H]2C[C@H](n3cc(COC(=O)c4ccccc4)nn3)[C@@H](O)CN2C(=O)C2CCCCC2)cc1	none (no result: ATG4B inh) | Myeloid diff inactive | GFP autofluor inactive
COc1ccccc1/C=C/C=NC1C(=O)N(c2ccccc2)[N+](C)=C1C (centres undefined)	none
COc1ccccc1N1CCN(C(c2ccc(N(C)C)cc2)c2nnnn2CCc2ccccc2)CC1 (centres undefined)	Myeloid diff 2 active | Myeloid diff inactive | GFP autofluor 8.2
CCN1CCN(c2ccc(S(=O)(=O)N3CCCCC3)cc2NC(=O)/C=C/c2ccc(Cl)cc2)CC1	Myeloid diff 2 active | Myeloid diff inactive | GFP autofluor 16
CCn1cc(C(=O)N2CCN(c3ccc([N+](=O)[O-])cc3)CC2)c(=O)c2ccc(C)nc21	Myeloid diff 2 active | Myeloid diff inactive | GFP autofluor inactive
COc1ccc(NC2=C(NC(C)=O)C(=O)c3ccccc3C2=O)cc1	Myeloid diff 2 active | Myeloid diff active | GFP autofluor inactive
CCN(Cc1ccncc1)Cc1c(O)ccc2cc(Br)ccc12	none
COc1cccc(-c2cc(C(=O)NCc3ccc(Cl)cc3)no2)c1	none | Myeloid diff inactive | GFP autofluor inactive
O=C(N/N=C/c1ccc([N+](=O)[O-])o1)c1cc2ccccc2o1	none | Myeloid diff inactive | GFP autofluor inactive
C#Cc1ccc([C@H]2C=C(C(=O)NCc3nc4ccccc4[nH]3)O[C@@H](OCc3ccc(CO)cc3)C2)cc1	none | Myeloid diff inactive | GFP autofluor inactive
CC1(C(=O)NC2CCCCC2)CCC(=O)N1Cc1cccs1 (centres undefined)	none | Myeloid diff inactive | GFP autofluor inactive
Cc1cccc(N2CCN(C(=S)NCCc3ccccc3)CC2)c1C	Myeloid diff 2 active | Myeloid diff inactive | GFP autofluor inactive
Cc1cc(C)n(-c2nnc3n2N=C(c2c[nH]c4ccccc24)CS3)n1	none | Myeloid diff inactive | GFP autofluor inactive
Cc1ccc2cc(C#N)c(SCC(=O)NCC3CCCO3)nc2c1 (centres undefined)	none | Myeloid diff inactive | GFP autofluor inactive
O=C1O/C(=C\c2ccccc2)c2ccccc21	none
COc1ccc(O)c(C2=Nc3ccccc3N=C(c3ccccc3)C2)c1	none
CC(=O)Nc1ccc(NC(=O)COC(=O)c2ccc(S(=O)(=O)N(C)c3ccccc3)cc2)cc1	none
COC(=O)c1ccc(C(=O)NC2CCSc3ccccc32)cc1 (centres undefined)	none
Cc1ccc(S(=O)(=O)NCCCC(=O)O)cc1	none (no result: Myeloid diff 2)
COc1ccccc1C1CC(c2ccccc2)Nc2ncnn21 (centres undefined)	none
CC(C)c1nc(SCC(=O)N2CCCC2)c2c(=O)n(C)c(=O)n(C)c2n1	Myeloid diff 2 active | Myeloid diff inactive | GFP autofluor inactive
O=C(/C=C/c1cccc(C(F)(F)F)c1)Nc1cccc(C(F)(F)F)c1	none | Myeloid diff inactive | GFP autofluor inactive
CCOC(=O)C1=C(O)/C(=C/c2cc(OC)c(O)c(OC)c2)SC1=Nc1ccc(OC)cc1	none | Myeloid diff inactive | GFP autofluor 22.6
COC(=O)c1ccc(Nc2cc(C)nc3ccc(C)cc23)cc1	Myeloid diff 2 active | Myeloid diff inactive | GFP autofluor inactive
Cc1ccc(-n2ncc(-c3nnc(SCC(=O)NC4CCCC4)o3)c2N)cc1C	none | Myeloid diff inactive | GFP autofluor inactive
COc1ccc([C@H]2[C@@H]3C=CCC[C@@]3(C)C(=O)N2Cc2ccccc2)cc1Cl	none | Myeloid diff inactive | GFP autofluor inactive
Cc1cc(NC(=O)/C=C/c2ccccc2Cl)no1	none | Myeloid diff inactive | GFP autofluor inactive
OC(CNc1nc(C(F)(F)F)nc2ccccc12)c1ccccc1 (centres undefined)	none
Cc1sc(NC(=O)c2ccc(=O)n(C)n2)nc1-c1ccccc1	none
COc1ccc(NC(=O)CS(=O)c2ccc(Cl)c(Cl)c2)cc1 (centres undefined)	Myeloid diff 2 inconclusive
COC(=O)c1c(NC(=O)CSc2nnnn2-c2ccccc2)sc2c1CCC(C(C)(C)C)C2 (centres undefined)	none | Myeloid diff inactive | GFP autofluor inactive
CCOC(=O)c1ccc(N2C(=O)CC(N(C)CCc3ccc(OC)c(OC)c3)C2=O)cc1 (centres undefined)	none | Myeloid diff inactive | GFP autofluor inactive
Cc1ccc(S(=O)(=O)NC2=NCN(Cc3ccccc3)CN2)cc1	none

Assay outcomes from PubChem.
